Reference: PubChem BioAssay (EPA / NIEHS)
Records with an inconclusive call do not appear. Calls of active or inactive are those of the source. The calls were made as follows: active = hit-call score of the fitted dose curve at least 0.9, where 1 is the maximum; inconclusive = response in the unintended direction; inactive = score below 0.9.

How the values were obtained:
[1] = target: Cellular tumor antigen p53 (Homo sapiens) (UniProt P04637); experiment: TOX21_p53_BLA_p4_ratio: Tox21 HCT-116 p53 Agonism Beta-lactamase Assay, Ratio, Phase 4 (AID 2283601)
Outline: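 HCT-116 p53 beta-lactamase reporter cells (4000/well) preincubated 5 h, then compound (217-fold dilution of DMSO stock) for 16 h at 37C. CCF4-AM substrate added 2 h at room temperature; 460/530 nm emission ratio fitted upward versus DMSO.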

[2] = Tanguay_ZF_120hpf_MORT_legacy: (Legacy) Oregon State University Tanguay Lab 120 Hour Post-fertilization zebrafish Assay for Mortality (AID 2283633)
Outline: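 Dechorionated Tropical 5D wild-type zebrafish embryos, one per well from 6 hpf, were statically exposed at 28C in the dark until 120 hpf (0.64% DMSO final). Mortality was scored as present/absent by brightfield microscopy, fitted positively versus DMSO.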

[3] = Tanguay_ZF_120hpf_YSE_legacy: (Legacy) Oregon State University Tanguay Lab 120 Hour Post-fertilization zebrafish Assay for Yolk Sac Edema (AID 2283634)
Outline: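 Tropical 5D wild-type embryos, dechorionated with pronase at 4 hpf, were exposed singly from 6 hpf to 120 hpf under static, sealed, dark conditions at 28C with 0.64% DMSO final. Yolk sac edema was scored present/absent by brightfield microscopy.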

[4] = Tanguay_ZF_120hpf_EYE_legacy: (Legacy) Oregon State University Tanguay Lab 120 Hour Post-fertilization zebrafish Assay for Eye Malformation (AID 2283636);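 also: binary presence or absence of eye malformation scored by brightfield in 120 hpf larvae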
Outline: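 5D wild-type embryos, pronase-dechorionated at 4 hpf; static exposure 6–120 hpf, 28C, dark; DMSO 0.64% final; 5uM trimethyltin chloride positive control. Binary eye-defect scoring at 120 hpf; dead embryos not scored.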

[5] = Tanguay_ZF_120hpf_SNOU_legacy: (Legacy) Oregon State University Tanguay Lab 120 Hour Post-fertilization zebrafish Assay for Snout Malformation (AID 2283637)
Outline: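 Binary brightfield scoring of snout malformation at 120 hpf. Dechorionated 5D wild-type embryos, one per well, static exposure from 6 hpf at 28C, sealed and dark; final DMSO 0.64% (vol/vol), DMSO as baseline; 5uM trimethyltin chloride positive control.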

[6] = Tanguay_ZF_120hpf_OTIC_legacy: (Legacy) Oregon State University Tanguay Lab 120 Hour Post-fertilization zebrafish Assay for Otic Vesicle Malformation (AID 2283639)
Outline: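 Brightfield scoring at 120 hpf, binary present/absent; DMSO negative control, 5uM trimethyltin chloride positive control. Static exposure at 28C, final DMSO 0.64% (vol/vol). Dead embryos not scored for malformation.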

[7] = Tanguay_ZF_120hpf_PE_legacy: (Legacy) Oregon State University Tanguay Lab 120 Hour Post-fertilization zebrafish Assay for Pericardial Edema (AID 2283640)
Outline: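 Tropical 5D wild-type zebrafish embryos were exposed statically to 120 hpf at 28C, sealed and foil-covered, in 0.64% DMSO final. Pericardial edema was scored present/absent by brightfield microscopy; dead embryos were not scored.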

[8] = Tanguay_ZF_120hpf_BRAI_legacy: (Legacy) Oregon State University Tanguay Lab 120 Hour Post-fertilization zebrafish Assay for Brain Malformation (AID 2283641)
Outline: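 Tropical 5D wild-type zebrafish embryos were exposed statically in sealed, foil-covered plates at 28C until 120 hpf, with 0.64% (vol/vol) final DMSO. Brain malformation was scored present/absent by brightfield microscopy, relative to DMSO baseline.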

[9] = Tanguay_ZF_120hpf_SOMI_legacy: (Legacy) Oregon State University Tanguay Lab 120 Hour Post-fertilization zebrafish Assay for Somite Malformation (AID 2283647)
Outline: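 Tropical 5D wild-type zebrafish embryos, dechorionated with pronase at 4 hpf, were placed singly at 6 hpf and statically exposed until 120 hpf at 28C in 0.64% DMSO. Somite malformation was scored present/absent by brightfield microscopy versus DMSO.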

[10] = Tanguay_ZF_120hpf_PFIN_legacy: (Legacy) Oregon State University Tanguay Lab 120 Hour Post-fertilization zebrafish Assay for Pectoral Fin Malformation (AID 2283648);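 also: each larva judged yes or no for fin defect by brightfield with dead larvae skipped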
Outline: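 Binary pectoral fin malformation call at 120 hpf by brightfield microscopy; 5D wild-type zebrafish, chorion removed at 4 hpf, one embryo per well from 6 hpf, static exposure at 28C; DMSO (0.64% final) as baseline.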

[11] = Tanguay_ZF_120hpf_PIG_legacy: (Legacy) Oregon State University Tanguay Lab 120 Hour Post-fertilization zebrafish Assay for Pigmentation Malformation (AID 2283650)
Outline: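 Brightfield scoring of pigmentation malformation at 120 hpf, recorded as binary present/absent per larva. Exposure: dechorionated 5D wild-type embryos, one per well, static from 6 hpf at 28C, final DMSO 0.64% (vol/vol). Dead embryos not scored.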

[12] = Tanguay_ZF_120hpf_CIRC_legacy: (Legacy) Oregon State University Tanguay Lab 120 Hour Post-fertilization zebrafish Assay for Circulatory Malformation (AID 2283651)
Outline: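 Static exposure, 6–120 hpf, 28C, sealed and dark; one dechorionated 5D embryo/well; DMSO 0.64% v/v final. Binary circulation endpoint by brightfield; dead embryos not scored.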

[13] = target: Cellular tumor antigen p53 (Homo sapiens) (UniProt P04637); experiment: TOX21_p53_BLA_p5_ratio: Tox21 HCT-116 p53 Agonism Beta-lactamase Assay, Ratio, Phase 5 (AID 2283599)
Outline: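 HCT-116 p53-bla cells (4000/well) plated 5 h, dosed with compound (217-fold DMSO dilution) for 16 h at 37 C; CCF4-AM substrate 2 h at room temperature. Activity is the 460/530 nm emission ratio (405 nm excitation), fitted in gain-of-signal direction versus DMSO.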

[14] = TOX21_p53_BLA_p5_viability: Viability Assessment in the Tox21 HCT-116 p53 Agonism Beta-lactamase Assay, Phase 5 (AID 2283600)
Outline: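 Luciferase-coupled ATP quantitation of cells treated for 16 h (37C, 5% CO2) with test chemicals delivered in DMSO via a 217-fold dilution; 4000 cells/well; reagent incubated 30 min at room temperature before luminescence reading.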

[15] = Tanguay_ZF_120hpf_AXIS_legacy: (Legacy) Oregon State University Tanguay Lab 120 Hour Post-fertilization zebrafish Assay for Body Axis Malformation (AID 2283635)
Outline: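 Tropical 5D wild-type zebrafish embryos, dechorionated with pronase at 4 hpf, were placed singly in wells at 6 hpf and exposed statically to test chemical (0.64% DMSO final) at 28C until 120 hpf, then scored by brightfield for body axis defects.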

[16] = Tanguay_ZF_120hpf_CFIN_legacy: (Legacy) Oregon State University Tanguay Lab 120 Hour Post-fertilization zebrafish Assay for Caudal Fin Malformation (AID 2283649)
Outline: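 Tropical 5D wild-type embryos, dechorionated with pronase at 4 hpf, were placed singly in wells at 6 hpf and statically exposed to compound at 28C until 120 hpf (0.64% DMSO). Caudal fin malformation was scored present/absent by brightfield microscopy.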

[17] = Tanguay_ZF_120hpf_SWIM_legacy: (Legacy) Oregon State University Tanguay Lab 120 Hour Post-fertilization zebrafish Assay for Swim Bladder Malformation (AID 2283654);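 also: swim bladder malformation in each larva scored yes or no under brightfield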
Outline: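 Tropical 5D embryos dechorionated at 4 hpf; 1 embryo/well from 6 hpf; static, sealed, dark exposure at 28C until 120 hpf; final DMSO 0.64%; 5uM trimethyltin chloride positive control; swim bladder defect recorded yes/no; dead embryos not scored.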

[18] = Tanguay_ZF_120hpf_JAW_legacy: (Legacy) Oregon State University Tanguay Lab 120 Hour Post-fertilization zebrafish Assay for Jaw Malformation (AID 2283638)
Outline: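 Tropical 5D wild-type embryos, dechorionated with pronase at 4 hpf, were placed singly per well at 6 hpf and statically exposed at 28C until 120 hpf (0.64% DMSO final). Jaw malformation scored as present/absent by brightfield microscopy at 120 hpf, analyzed relative to DMSO.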

Measured: outcome

Sequence of Cellular tumor antigen p53 (Homo sapiens) (P04637 whole entry, looked up): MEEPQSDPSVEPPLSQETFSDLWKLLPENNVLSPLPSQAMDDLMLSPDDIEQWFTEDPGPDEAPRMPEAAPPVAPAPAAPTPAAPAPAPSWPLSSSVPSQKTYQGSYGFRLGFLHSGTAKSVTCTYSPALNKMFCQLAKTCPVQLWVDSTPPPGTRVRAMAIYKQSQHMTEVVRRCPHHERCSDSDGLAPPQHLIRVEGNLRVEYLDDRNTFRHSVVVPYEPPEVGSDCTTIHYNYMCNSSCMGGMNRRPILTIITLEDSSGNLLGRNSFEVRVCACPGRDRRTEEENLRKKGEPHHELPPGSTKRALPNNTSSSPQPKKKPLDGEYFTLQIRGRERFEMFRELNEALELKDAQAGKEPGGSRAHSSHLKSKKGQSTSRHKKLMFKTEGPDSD

CCOP(=S)(OCC)SCSC(C)(C)C
not listed: [13] | [14] | [15] | [16] | [17] | [18]
inactive: all other assays above

CCCCCCCCOC(=O)c1ccccc1C(=O)OCCCCCCCC
not listed: [18]
inactive: all other assays above

O=C(O)C(F)(F)C(F)(F)C(F)(F)C(F)(F)C(F)(F)F
not listed: [9] | [14]
inactive: all other assays above
